PubChem BioAssay AID624430 (Broad Institute, 2012)
Measured potencies and affinities stand elsewhere.

assay: inhibitors of TRPM1-promoter reporter in SK-MEL-5 – cell-based, luciferase, dry powder, set 8, MITF inhibitor project, dose response (AID 624430); conditions: SK-MEL-5 TRPM1 promoter luciferase reporter, 24 h; series mostly up to 35 µM; activity change, negative = inhibition: at the top concentration;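 active = compound whose falling signal curve reaches half its effect at no more than twice the top valid dose; inconclusive = flat curve with 30 to 70% inhibition, or poor fit; inactive = the rest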

Activity change, negative = inhibition, inactive:
O=C1C=C(Nc2ccc(F)cc2)C(=O)c2ccccc21 12.9%, Cc1ccc(NC2=CC(=O)c3ccccc3C2=O)cc1C -73.2%, O=C1C=C(NCc2ccccc2)C(=O)c2ccccc21 3.45%, O=C1C=C(Nc2ccc3ccccc3c2)C(=O)c2ccccc21 -25.7%, O=C1C=C(NC2CCCCC2)C(=O)c2ccccc21 40.2%, COc1ccc(NC2=CC(=O)c3ccccc3C2=O)cc1 -70.2%, CC1=C(N)C(=O)c2ccccc2C1=O 27.8%
